T1: USP38, Q8NB14
T1 chain: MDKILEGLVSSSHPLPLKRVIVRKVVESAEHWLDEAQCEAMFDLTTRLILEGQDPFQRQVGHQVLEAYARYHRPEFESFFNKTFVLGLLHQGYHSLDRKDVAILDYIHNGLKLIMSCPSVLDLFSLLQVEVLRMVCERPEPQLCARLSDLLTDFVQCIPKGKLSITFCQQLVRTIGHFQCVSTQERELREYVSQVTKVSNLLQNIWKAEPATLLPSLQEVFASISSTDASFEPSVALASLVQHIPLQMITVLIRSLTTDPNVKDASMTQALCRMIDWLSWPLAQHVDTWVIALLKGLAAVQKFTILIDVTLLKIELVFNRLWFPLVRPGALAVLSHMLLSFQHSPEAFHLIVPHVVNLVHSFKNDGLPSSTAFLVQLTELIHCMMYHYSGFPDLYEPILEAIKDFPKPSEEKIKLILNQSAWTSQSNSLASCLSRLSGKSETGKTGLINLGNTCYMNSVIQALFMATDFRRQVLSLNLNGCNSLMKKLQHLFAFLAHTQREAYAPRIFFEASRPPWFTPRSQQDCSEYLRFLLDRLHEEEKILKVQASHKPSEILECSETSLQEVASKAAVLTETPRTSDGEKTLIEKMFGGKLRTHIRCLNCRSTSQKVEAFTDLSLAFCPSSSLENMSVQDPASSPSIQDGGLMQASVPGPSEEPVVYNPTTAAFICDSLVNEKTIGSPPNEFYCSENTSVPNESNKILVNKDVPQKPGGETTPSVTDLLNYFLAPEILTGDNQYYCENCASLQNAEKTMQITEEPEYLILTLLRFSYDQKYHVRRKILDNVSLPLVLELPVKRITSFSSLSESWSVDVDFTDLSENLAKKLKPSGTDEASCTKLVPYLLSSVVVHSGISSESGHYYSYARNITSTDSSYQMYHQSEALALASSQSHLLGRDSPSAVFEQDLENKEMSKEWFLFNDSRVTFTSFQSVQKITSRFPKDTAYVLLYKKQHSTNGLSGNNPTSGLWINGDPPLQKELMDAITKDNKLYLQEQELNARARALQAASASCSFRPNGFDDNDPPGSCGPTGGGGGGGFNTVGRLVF

B1: usp_38_diff_out_5_164_582 (protein)
chain: GVEEYLAEMEAIRDETIAKLDALLAEAKENPEKLDEYKKEITDTTNEAINRMTEVTTRALEEHPEKAEEILARYSELMDELLTHYNAVMEELEKLKEELE
B2: usp_38_diff_out_5_164_592 (protein)
chain: GVEKYLEELQKITDEAIKELKELLEEAKENPEKLEEYKKKATEKTNEAIDKMNEITTKALEEHPEQADTILAHYDEQVTKLLTEYNEVLKEIEELKKKKE
B3: usp_38_diff_out_5_164_589 (protein)
chain: GVEKYLEEIDKLTEEAIAKIKELLAEAKKNPEKLDEVEKEIKELTDKTLDEINKITTEALEKFPEKAEEILSHYDEQVTKLLTAYQAALDELAKLKKEKA
B4: usp_38_diff_out_5_164_584 (protein)
chain: EVEEAFKEMDALTEETIKKLNELLKEAKENPEKAEEYLKEATSLVNSALDKLNEITTETLEKHPEKAEEILKHYDERVTKLLTEYQKVKEEIQKIIEEAK
B5: usp_38_diff_out_5_164_583 (protein)
chain: GVEEYLARLDAIKKETIEELDKLLEEAKKNPEKLEEYKKKITEITNKAINEMTKVTTEALEEFPEQAETILAHYSERIDELLKHYNEVMKELEKLKKELE
B6: usp_38_diff_out_4_99_578 (protein)
chain: EKEKKVEELKKLTEKAKELKKEAEAAKTLSLEERKKKAEELRKELDKIAEEAAKIYFEARESGDKELIEAVEKEAKKFVDAYLEAGTALNELQHEVDEAE
B7: usp_38_diff_out_5_164_585 (protein)
chain: GVEEAKKKMTELTEETIKKLEELLKKAKENPEKAEEYLKEANKLVQEALDELNRITTETLEAHPEQAEEILAHYSEQVTKLLTKYQEVMKEIKEIIKKAK
B8: usp_38_diff_out_5_164_593 (protein)
chain: GVEEYLEELEKITEEAIKKLKELLEEAKKDPSKLEEYKKKATELVNEAIDKMNEITTEALEKHPEKADEILEHYDRQVTRLLTEYQKVMDEIEKIKKELE
B9: usp_38_diff_out_4_99_571 (protein)
chain: EKEKIVEEVKKLKEEAEKLLKEAKEAKKLSTEERRKKAEEIRKKLDELAKEMGKLYFEARDSGDKELIEEVNKEADEFVDAYEKAATELFELEAEVEEEE
B10: usp_38_diff_out_4_99_580 (protein)
chain: EKEKKVKELKKLTEEAKKIKEEAEAAKSLPLEERKKKAEELRKRLDELAKRAAAIYFEARDSGDEELKKAVEEEADKFVDAYLEAGTALNELEHLVLEEE
B11: usp_38_diff_out_4_99_575 (protein)
chain: EKEEMVERVKRLTEEVRRLLEEVEAARTLSPEERRALAERASAELDRLAEEMGKIYFEARDSGDKELIKAVTEAGDEFVDAYERAGLALAELRNEVDEES
B12: usp_38_diff_out_5_164_605 (protein)
chain: GVEEALERLERIREELKKELDELLEEAKKNPEKLEEYKKKVTEKVNEAIDEMNEVTTAALEAHPERADEILAHYDEVVTEMLEHYNKVMEELEKLKKEYE
B13: usp_38_diff_out_4_99_569 (protein)
chain: EKEKKVKEVKKIKEKIEELLKEAEEAEKLSVEERRKKAEEIRKELDELAKKLGKLYFEARDSGDKELIEAVNKEADKAVDAYKEAATKLHELEAKVQEEE
B14: usp_38_diff_out_4_99_577 (protein)
chain: EKEKKVEEVKKIKEELKKLKEEAEAAKKLPLEERKKVAEELSKRLDELAKRLGKIYFEARDTGDKELIKAVTEEANKAVDEYLKAATALNELQSLVDEER
B15: usp_38_diff_out_4_99_568 (protein)
chain: MKEEKVKEVKELTERAKELLEKAKEAFELSHEERKKKAEELRKELDELAKRMGAIYFEARDSGDEELIEAVTEEADEFVDAYNEAAEALNLLEHEVLEEE
B16: usp_38_diff_out_5_164_599 (protein)
chain: SLEEYLRRMEEIREKLIKELKELLEEAKKNPEKLEEIKKEVEKKTEEALNEMNEITTAALEAYPERAEEILRHYSEQVEKMLTEYQEVMEELEKLEKEKK
B17: usp_38_diff_out_5_164_603 (protein)
chain: AVEAALAEMDAIAAELKKELEKLLEEAKKNPEKLEEYKKKLTEATNAALDRLNATTTAALEAAPERADEILAHYDRVVTEMLTKYQEAKEELEKLKKEAA
B18: usp_38_diff_out_4_99_573 (protein)
chain: KKEELVEEVKRLTEEVKEIKKEAEAAKSLPLEERRATAEELRRRLDELARRMGEIYFEARDSGDEELIEAVEEEADKFVDEYLKAGTALNELESEVLEAE
B19: usp_38_diff_out_4_99_579 (protein)
chain: EKEKMVERLKELTKRAERLREEAEAAFSLPLEERRELAERLREELDRLAEEAAEIYFEARDSGDEELIKAVEKEADKFVDAYLAAGTALNELEHLVLEEE
B20: usp_38_diff_out_5_164_586 (protein)
chain: TVEAAKKQMDEITEKLIKELKKLKEEAEKDPSKLDEIEKEANEKTNKAIDEMTAITTETLEANPEKADEILAHYSEQIDKMLKEYQELMDYIKKLKEEKE
B21: usp_38_diff_out_5_164_594 (protein)
chain: GVDAALAEIDKITEEAIKKMEELLEKAKKNPEQLDEYKKKLTEITNEALDKINATTTAALEAHPEQADTILAHYDKQVTKMLTKYQEALDEIEKLKKEKE
B22: usp_38_diff_out_5_164_604 (protein)
chain: AVEEALAKMKAITEELKKKFDELLAEAKKNPEKLDEYKKEVTEALNKAIDEMNEVTTAALEAAPEQADTILAAYDENVTEMLTHYQAVMDELKALEKEAA
B23: usp_38_diff_out_4_99_572 (protein)
chain: EREEMVERMKELTERLKELTARAKAARALPPAERAAAAAALREELDRLAREAGEIYFRARDSGDKELIEEVGKVADEFVDAYLEAGTALNELEAEVDAAA
B24: usp_38_diff_out_5_164_600 (protein)
chain: SVEESLAEIDKITAELKEELKALLAEAKENPEKLKEYKKKMTEKMNEAIDKMNEITTKTLEAYPEQADTILAHYDRRMTEMLTAYNEAMKELEALEKELA
B25: usp_38_diff_out_5_164_596 (protein)
chain: SVEEALKELTELTDKTIAEIDKLVAEAKKNPEKLDEYEKQLTETTNEAIDKMNEITTKALEANPEKADEILSHYDEQMTRLLTRYAEAKAEIEALKKALE
B26: usp_38_diff_out_5_164_588 (protein)
chain: GLEEYLEEIDKITEETIEKLKKLLEEAKKNPEKLEEYEKEIEKLTEEALDKINEVVTEALEKHPEKAEEILAHYDEQVTRLLTAYQEAKKELEKLKKEKE
B27: usp_38_diff_out_4_99_566 (protein)
chain: MKEELVKKVKELKKKAEELKKKAEEAFKLDHEERKKVAEELEKELDEIAKEMGAIYFSARDSGDAELIKAVQKEADEFVDAYNEAATALNELRHLVLEEE
B28: usp_38_diff_out_5_164_602 (protein)
chain: SLEEYLKEMDELTKELIEELKKLVEEAKKNPEKLEEYKKKINEKTNEAIDKMNEITTKALEEFPEKAEEILKHYSEQIDKMLEAKNAAMKELDALKKAQA
B29: usp_38_diff_out_4_99_565 (protein)
chain: EKERMVEEVRRLTERARELLERARAAFELPPEERRRTAEELARELDELARRMGAIAFAARDSGDPELIKAVNEEADEFVDAYTEAATALNELRHLVLQEE
B30: usp_38_diff_out_4_99_570 (protein)
chain: KKEELVERAKELKERAEELLKEAKKARELSTEERAKKAAEIDKELDELAKEMGEIYFEARDSGDEELIEAVTEVADEFVKAYEKAATELFELQAEVQEEQ
B31: usp_38_diff_out_4_99_574 (protein)
chain: EKEEKVKKAEEIAKKLEELLKEAKKARELSTEERRKKAEEIRKELDELAKELGKIYFEARDSGDKELIKEVEEVAKKAVDAYEKAATELFELEDEVQQEE
B32: usp_38_diff_out_5_164_587 (protein)
chain: MVEEYLKEMEKITEEAIKKLEELLAEAKKNPEKLDEYKKEIEKLVEKALNEINELVTKALEENPEKAEEILKKYDELVTKLLTAYQKAMKELEALKKEKA

Target: T1, USP38, Q8NB14
Assay: median log2 fold change of GCK-ALFA target abundance (FLAG IP / Myc IP barcode read proportion) (log2 ratio); each designed protein is fused to an ALFA-tag nanobody in HEK293 cells to bring the named protein to FLAG-tagged glucokinase (GCK); Myc marks an untargeted standard; higher = target protein stabilised (more abundant)
Conditions: target protein: 3xFLAG-MCP-GCK-ALFA reporter; HEK293 landing pad (RPLP)
In short: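 The readout is target abundance, the per-binder median log2 ratio of FLAG to Myc barcode read proportions. It came from HEK293 landing-pad cells carrying a recombined ALFA-nanobody-fused binder library, induced with 2 μg mL^−1 doxycycline and transfected with a plasmid for a FLAG-tagged target and a Myc-tagged standard. After 48 h, lysates were immunoprecipitated with anti-FLAG and anti-Myc, and circular RNA barcodes were reverse transcribed, amplified and sequenced. Each barcode needed a proportion of at least 10^−7 in both replicates and each binder at least 3 barcodes per replicate, a pseudocount of 10^−6 was added, and the replicates were pooled.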
In the case of B1, the “median log2 fold change” value is reported as -0.0672. With B2 the “median log2 fold change” value was 0.0989. With B3 the “median log2 fold change” value was -0.351. For B4, the “median log2 fold change” value was -0.0565. B5 was tested, and the “median log2 fold change” value was 0.0633. With B6 the “median log2 fold change” value was -0.163. B7 was tested, and the “median log2 fold change” value was 0.00563. B8 was tested, and the “median log2 fold change” value was -0.211. In the case of B9, the “median log2 fold change” value is reported as -0.355. B10 was tested, and the “median log2 fold change” value was 0.145. In the case of B11, the “median log2 fold change” value is reported as -0.45. For B12, the “median log2 fold change” value was -0.0369. For B13, the “median log2 fold change” value was -0.151. B14 was tested, and the “median log2 fold change” value was -0.345. In the case of B15, the “median log2 fold change” value is reported as -0.28. In the case of B16, the “median log2 fold change” value is reported as -0.404. For B17, the “median log2 fold change” value was -0.21. For B18, the “median log2 fold change” value was 0.007. B19 was tested, and the “median log2 fold change” value was -0.154. For B20, the “median log2 fold change” value was -0.179. For B21, the “median log2 fold change” value was -0.474. For B22, the “median log2 fold change” value was -0.333. For B23, the “median log2 fold change” value was 0.235. With B24 the “median log2 fold change” value was -0.0274. With B25 the “median log2 fold change” value was -0.12. With B26 the “median log2 fold change” value was 0.25. B27 was tested, and the “median log2 fold change” value was 0.0841. For B28, the “median log2 fold change” value was 0.277. B29 was tested, and the “median log2 fold change” value was 0.126. With B30 the “median log2 fold change” value was -0.0709. For B31, the “median log2 fold change” value was -0.356. In the case of B32, the “median log2 fold change” value is reported as -0.281.
